Common to all, as to assay: BK channel mutant inhibitors and activators – cell-based, U2OS BacMam, thallium flux, beta subunits, selectivity assay, profiling panel (AID 1259406);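 further: initial slope of Thallos dye fluorescence rise after thallium is added; log ratio against the mean of 0.3% DMSO vehicle wells on the same plate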
One assay concerns F380Y. The conditions noted are these: U2OS BacMam BK variants, at 30 µM.
A further assay relates to F380Y/beta1. The conditions noted are these: U2OS BacMam BK variants, at 30 µM.
Another assay concerns F380Y/beta2Delta. The conditions noted are these: U2OS BacMam BK variants, at 30 µM.
The subject of the next assay is F380Y/beta4. Particulars: U2OS BacMam BK variants, at 30 µM.
For assay [1], the target named is Calcium-activated potassium channel subunit alpha-1 (Homo sapiens) + Leucine-rich repeat-containing protein 26 (Homo sapiens) (UniProt Q12791+Q2I0M4). The conditions noted are these: U2OS BacMam BK variants, F380Y/Slo1WT/gamma1, at 30 µM.
The subject of a further assay is R275C. Particulars: U2OS BacMam BK variants, at 30 µM.
A further assay deals with R275C/beta1. The conditions noted are these: U2OS BacMam BK variants, at 30 µM.
In the next assay the test system is R275C/beta2Delta. Particulars: U2OS BacMam BK variants, at 30 µM.
The test system of the next assay is R275C/beta4. The conditions noted are these: U2OS BacMam BK variants, at 30 µM.
For a further assay, the system named is R275C/Slo1WT/beta2. The conditions noted are these: U2OS BacMam BK variants, at 30 µM.

Unmarked numbers belong to inactive results. Calls of active or inactive are those of the source.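 How the source made its calls: active means thallium flux through the channel raised or lowered by more than 3 SD from vehicle-only wells, actives on both sides; inactive means the rest.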

Chain of Calcium-activated potassium channel subunit alpha-1 (Homo sapiens) + Leucine-rich repeat-containing protein 26 (Homo sapiens) (Q2I0M4 whole entry, looked up, one chain of several): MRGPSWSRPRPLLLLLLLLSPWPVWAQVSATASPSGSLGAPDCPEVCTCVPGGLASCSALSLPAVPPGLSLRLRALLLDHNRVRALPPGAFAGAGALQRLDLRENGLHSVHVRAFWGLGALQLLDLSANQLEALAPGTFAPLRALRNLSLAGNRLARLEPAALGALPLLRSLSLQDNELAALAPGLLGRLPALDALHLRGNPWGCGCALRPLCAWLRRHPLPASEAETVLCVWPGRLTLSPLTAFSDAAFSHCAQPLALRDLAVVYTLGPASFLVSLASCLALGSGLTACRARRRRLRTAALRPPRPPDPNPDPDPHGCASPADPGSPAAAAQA

Regarding `Cc1ccc(S(=O)(=O)NC(=O)Nc2nc(-c3ccc(C)c(Cl)c3)c(C)s2)cc1`, the log fold change Tl+ flux in the assay on F380Y was 0.099; with F380Y/beta1, 0.176 (active); with F380Y/beta2Delta, 0.0427; in the assay with F380Y/beta4 it was 0.19 (active); in assay [1], 0.156 (active); with R275C it was 0.265 (active). In addition, the log fold change Tl+ flux in the assay with R275C/beta1 was 0.24 (active); in the assay on R275C/beta2Delta it was 0.0622; with R275C/beta4 it was 0.211 (active); in the assay with R275C/Slo1WT/beta2, 0.0547.

On to `CCOC(=O)C1CCCN(C(=O)Nc2c(-c3ccccc3)noc2C)C1` (stereo not given), for which the log fold change Tl+ flux with F380Y is 0.0297; in the assay with F380Y/beta1, -0.0223; in the assay on F380Y/beta2Delta it was -0.00149; with F380Y/beta4, 0.0159; in assay [1], 0.00293; in the assay on R275C, -0.0483. Moreover, the log fold change Tl+ flux was -0.0144 in the assay on R275C/beta1, -0.0161 in the assay with R275C/beta2Delta, -0.0185 with R275C/beta4 and 0.00733 in the assay with R275C/Slo1WT/beta2.

As to `CC12CC=C(C#N)C1(C)CC=C2C#N` (stereo not given), the log fold change Tl+ flux was 0.0296 with F380Y; 0.00573 with F380Y/beta1; 0.0262 in the assay with F380Y/beta2Delta; 0.00555 in the assay on F380Y/beta4; 0.0366 in assay [1]; -0.017 in the assay with R275C. The log fold change Tl+ flux in the assay on R275C/beta1 was 0.0163; with R275C/beta2Delta, -0.011; with R275C/beta4 it was 0.0134; in the assay with R275C/Slo1WT/beta2 it was -0.00417.

As to `Cc1ccc(C2=C(c3ccccc3)C(=O)C(c3ccccc3)=C2c2ccc(Cl)cc2)cc1`, the log fold change Tl+ flux in the assay with F380Y was -0.00103; with F380Y/beta1 it was -0.0199; with F380Y/beta2Delta it was 0.00394; in the assay on F380Y/beta4 it was -0.0256; in [1] it was 0.0117; with R275C, 0.0143. In addition, the log fold change Tl+ flux with R275C/beta1 is -0.08; with R275C/beta2Delta, 0.0554; with R275C/beta4, -0.0334; in the assay on R275C/Slo1WT/beta2, -0.0207.

As to `CCOC(=O)CCSC1=NC(c2cccs2)C(C(=O)OCC)=C(C)N1` (stereo not given), the log fold change Tl+ flux with F380Y is -0.00248; with F380Y/beta1, -0.0154; in the assay on F380Y/beta2Delta, -0.0693; with F380Y/beta4 it was -0.0516; in [1], -0.0633; with R275C, -0.0523. In addition, the log fold change Tl+ flux is -0.0288 in the assay on R275C/beta1, -0.0824 with R275C/beta2Delta, -0.0154 with R275C/beta4 and -0.0325 with R275C/Slo1WT/beta2.

`N#CC(=Cc1cccs1)C(N)=O`: the log fold change Tl+ flux in the assay on F380Y was 0.0135; in the assay on F380Y/beta1 it was 0.00229; in the assay on F380Y/beta2Delta, 0.0332; with F380Y/beta4, -0.0391; in [1] it was -0.00699; with R275C it was 0.00755. The log fold change Tl+ flux was -0.00113 with R275C/beta1, 0.0185 in the assay on R275C/beta2Delta, 0.00837 with R275C/beta4 and -0.0032 in the assay on R275C/Slo1WT/beta2.

Turning to `O=C(CC(=O)NNC(=O)c1ccc(F)cc1)NNC(=O)c1ccc(F)cc1`, the log fold change Tl+ flux in the assay with F380Y is 0.0677; in the assay with F380Y/beta1, -0.0109; in the assay with F380Y/beta2Delta, 0.0456; in the assay with F380Y/beta4, -0.0066; in [1] it was -0.0103; in the assay with R275C it was -0.0271. Further, the log fold change Tl+ flux is 0.0179 in the assay with R275C/beta1, 0.0309 in the assay on R275C/beta2Delta, -0.00647 in the assay with R275C/beta4 and -0.086 in the assay with R275C/Slo1WT/beta2.

`CCOC(=O)CN(C=NC#N)c1ccc(OC)cc1`: the log fold change Tl+ flux in the assay on F380Y was -0.0235; in the assay with F380Y/beta1, 0.0113; with F380Y/beta2Delta it was -0.0114; with F380Y/beta4 it was 0.0329; in assay [1], 0.0663; with R275C, 0.0146. Also, the log fold change Tl+ flux in the assay on R275C/beta1 is -0.0574; in the assay with R275C/beta2Delta, -0.0152; with R275C/beta4, -0.00948; with R275C/Slo1WT/beta2, 0.0303.

As to `Cc1[nH]n(-c2c(Cl)cc(C(F)(F)F)cc2Cl)c(=O)c1N=Nc1ccccc1`, the log fold change Tl+ flux was 0.0138 in the assay with F380Y; 0.00301 in the assay on F380Y/beta1; 0.00886 in the assay with F380Y/beta2Delta; 0.0101 with F380Y/beta4; -0.0146 in assay [1]; -0.0246 in the assay with R275C. For the same compound, the log fold change Tl+ flux was 0.00755 with R275C/beta1, 0.0171 with R275C/beta2Delta, -0.0209 in the assay on R275C/beta4 and -0.029 with R275C/Slo1WT/beta2.

In the case of `COc1cc(CCC(C)NC(=O)c2ccc(C)cc2)ccc1OC(=O)c1ccc(C)cc1` (stereo not given), the log fold change Tl+ flux is -0.0917 with F380Y; -0.0646 with F380Y/beta1; -0.0421 in the assay on F380Y/beta2Delta; -0.23 (active) in the assay with F380Y/beta4; -0.115 (active) in assay [1]; -0.0349 in the assay with R275C. The log fold change Tl+ flux with R275C/beta1 is -0.0935; in the assay with R275C/beta2Delta, -0.0312; with R275C/beta4, -0.0233; in the assay on R275C/Slo1WT/beta2 it was 0.00819.

Consider `COc1ccc(Cl)cc1N1C(=O)C=C(c2ccccc2)C1=O`, for which the log fold change Tl+ flux in the assay with F380Y is 0.0164; with F380Y/beta1, 0.00407; in the assay on F380Y/beta2Delta, -0.00673; with F380Y/beta4, -0.00456; in [1] it was 0.00342; in the assay with R275C, -0.0171. In addition, the log fold change Tl+ flux with R275C/beta1 was 0.056; with R275C/beta2Delta, 0.00976; in the assay on R275C/beta4, 0.0143; in the assay with R275C/Slo1WT/beta2 it was -0.0335.

For the origin of these results see PubChem BioAssay.
